These results are taken from PubChem BioAssay (NCATS).

Inconclusive results are not listed. A call without a number means that no potency is given here. Active and inactive are the calls of the source. Calls follow the shape of the dose curve; as a rule, active = well fitted inhibition curve with a large enough effect; inconclusive = small, poorly fitted or top-dose-only effect; inactive = flat fitted curve, though single readings scatter.

This assay deals with Zika virus NS2B-NS3 protease. Put plainly: Primary screen GU AMC qHTS for Zika virus inhibitors (AID 1347154). Also: nearly all actives have a fitted effect of over 70% in size. To be noted: Zika NS2B-NS3 unlinked protease, AMC fluorogenic substrate; series mostly up to 54.1 µM. The procedure, abridged:
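Unlinked Zika NS2B hydrophilic domain/NS3 protease domain noncovalent complex (25 nM final) in 10 mM Tris-HCl pH 8.0, 0.01% Tween 20, with AMC peptide substrate. Fluorescence (ex 340, em 450 nm) change over 15 min, room temperature; percent inhibition fitted to 4-parameter Hill equation.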
(In general: qHTS replaces the single test concentration by a dilution series.)
Turning to `OCCN1C[C@H](O)[C@@H](O)[C@H](O)[C@H]1CO`, the Potency result was “inactive”. In the case of `C=CCOc1ccccc1OCC(O)CNC(C)C` (configuration not stated), the Potency result was “inactive”. In the case of `C[n+]1ccccc1/C=N/O`, the Potency result was “inactive”. In the case of `CC(=O)Nc1ccccc1`, the Potency entry is “inactive”. In the case of `COc1ccc(-c2cc(=O)c3c(O)cc(O[C@@H]4O[C@H](CO[C@@H]5O[C@@H](C)[C@H](O)[C@@H](O)[C@H]5O)[C@@H](O)[C@H](O)[C@H]4O)cc3o2)cc1O`, the Potency entry was “inactive”. Take `CCN(CC)C(=O)c1cccc(C)c1`: the Potency result is “inactive”. As to `Cc1[nH]c(C)c(Cl)c(=O)c1Cl`, the Potency result was “inactive”. `O=c1[nH]c(=O)n([C@H]2C[C@H](O)[C@@H](CO)O2)cc1I`: the Potency entry was “inactive”. In the case of `CN[C@@H]1[C@@H](O)[C@@H](O[C@@H]2[C@H](O)[C@H](O[C@H]3OC(CN)=CC[C@H]3N)[C@@H](N)C[C@H]2N)OCC1(C)O` (some centres not stated), the Potency result is “inactive”. Turning to `NC(=O)c1ccc([N+](=O)[O-])cc1Cl`, the Potency entry was “inactive”. For `C=CCNC(N)=S`, the Potency result is “inactive”.

As for `C[C@H]1COc2c(C3(N)CC3)c(F)cc3c(=O)c(C(=O)O)cn1c23`, the Potency entry was “inactive”.

As for `COC(=O)c1ccccc1C(=O)c1ccc(OCCN2CCCCC2)cc1`, the Potency entry was “inactive”.

`CN(C/C=C/C#CC(C)(C)C)Cc1cccc2ccccc12`: the Potency result was “inactive”. Turning to `NCc1ccc(S(N)(=O)=O)cc1`, the Potency result is “inactive”.

As to `CC(N)CCCC(C)(C)O` (configuration not stated), the Potency result is “inactive”. Turning to `CCCNC(C)(C)COC(=O)c1ccccc1`, the Potency result is “inactive”. Regarding `CC(=O)NCc1c(I)c(NC(C)=O)c(I)c(C(=O)O)c1I`, the Potency entry was “inactive”.

Consider `O=c1[nH]c2cc(C(F)(F)F)c(N3CCOCC3)cc2n(CP(=O)(O)O)c1=O`, for which the Potency result was “inactive”. Regarding `CC1(C)S[C@@H]2[C@H](N=CN3CCCCCC3)C(=O)N2[C@H]1C(=O)O`, the Potency result was “inactive”. Same read-out and setting: then `C1CCN2C[C@@H]3C[C@@H](CN4CCCC[C@@H]34)[C@H]2C1`, with “inactive”. Same read-out and setting: next, `NC(=O)CCCCC1CCSS1` (configuration not stated): “inactive”; `O=C(OOC(=O)c1ccccc1)c1ccccc1`: “inactive”; `Cc1cc(OI)c(C(C)C)cc1-c1cc(C(C)C)c(OI)cc1C`: “inactive”. For `OC(CCN1CCCC1)(c1ccccc1)C1CCCCC1` (configuration not stated), the Potency entry was “inactive”.

Take `CC(CN(C)C)C(C)(O)Cc1ccc(Cl)cc1` (configuration not stated): the Potency entry was “inactive”. On to `Cc1c(NC(C)C)c(=O)n(-c2ccccc2)n1C`, for which the Potency result is “inactive”. `CCCCC1(COC(=O)CCC(=O)O)C(=O)N(c2ccccc2)N(c2ccccc2)C1=O`: the Potency result is “inactive”. Take `O=C1C(c2[nH]c3ccccc3c2O)=Nc2ccccc21`: the Potency entry was “inactive”. Consider `CN1CC(=O)NC1=N`, for which the Potency entry is “inactive”. For `O=C(NCC(O)CO)c1c(I)c(C(=O)NCC(O)CO)c(I)c(N(CCO)C(=O)CO)c1I` (configuration not stated), the Potency entry was “inactive”. As to `Cc1onc(-c2ccccc2)c1-c1ccc(S(N)(=O)=O)cc1`, the Potency result is “inactive”. Turning to `O[C@@H]1CO[C@H]2[C@@H]1OC[C@@H]2O`, the Potency result was “inactive”.

`O=C(c1ccccc1)C(O)c1ccccc1` (configuration not stated): the Potency result is “inactive”. On to `CC(=O)Oc1cccc(C)c1`, for which the Potency result was “inactive”.

With `N[C@@H](Cc1ccc(O)cc1)C(=O)O`, the activity change, negative = inhibition is 5.3% [at 6.83 µM] (inactive). For `CCOC(=O)[C@H](CCc1ccccc1)N[C@@H](C)C(=O)N1CCC[C@H]1C(=O)O`, the Potency entry is “inactive”.
